We go through 40 molecules from PubChem BioAssay (NCI).

This is part of a sample that, as a whole, favours compounds with a hit. Of some 83,000 tested, about 20% had one in any assay.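 Negative percent growth values reflect cell death: -40 means 40% of the cells present at the start died, and -100 means all died.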 A number with no mark means an inactive call. Calls of active or inactive are those of the source. Rule for the calls: active = growth percent below 10; inactive = the rest.

This experiment has as its system HL-60(TB) leukemia. Nature of the experiment: NCI-60 one-dose screen, 48 h (100 = growth as untreated, 0 = no growth, -100 = all killed). To be noted: 10 µM unless noted.
`CC1/C=C/C=C/C=C/C=C/C=C/C=C/C=C/C(O[C@@H]2O[C@H](C)[C@H](O)[C@@H](O)[C@@H]2N)CC(O)C(C(=O)O)C(O)CC(=O)CC(O)CC(O)CC(O)CC(=O)CCCC(=O)CC(=O)OC1C(C)CC(C)C(O)CC(=O)c1ccc(N)cc1` (stereo not given in full): the growth is -60.3% (active).

In the case of `C=C(C)[C@@H]1CC[C@]2(C=O)CC[C@]3(C)[C@H](CC[C@@H]4[C@@]5(C)C/C(=C/c6cccnc6)C(=O)C(C)(C)[C@@H]5CC[C@]43C)[C@@H]12`, the growth is 25.9%.

Turning to `c1ccc2c(c1)Nc1cc3ccccc3cc1N2`, the growth was 7.75% (active).

In the case of `O=C(Nc1cccc(-n2cc(-c3ccncc3)c(-c3ccc(Cl)c(O)c3)n2)c1)c1ccc(N2CCOCC2)c(C(F)(F)F)c1`, the growth is 51.6%.

Turning to `CSC(=S)N/N=C(\C)c1ccccn1`, the growth was -12.1% (active).

With `COc1ccc(S(=O)(=O)n2cc(C(=O)C(=O)Nc3ccncc3)c3ccccc32)cc1F`, the growth is -46.4% (active).

Consider `COc1ccc(OC)c(/C=C/c2nnc(Nc3ccc(Cl)cc3)o2)c1`, for which the growth is 80.6%.

As for `Brc1ccc2[nH]cc(-c3nc(-c4c[nH]c5ccncc45)cs3)c2c1`, the growth is -55.4% (active).

As for `O=[N+]([O-])c1ccc(N2CCN=N2)cc1`, the growth is 84.4%.

`CCCCCC(=O)OCc1ccccc1`: the growth was 89.4%.

For `CCCN1CCN(c2ccc3nc(-c4ccc5nc(-c6cc(OC)c(OC)c(OC)c6)[nH]c5c4)[nH]c3c2)CC1`, the growth was 97.4%.

Turning to `Cc1ccc(N=C=C(c2ccccc2)c2ccccc2)cc1`, the growth was 18.6%.

Turning to `COc1cc(C2CC(c3ccc(SC)cc3)=NN2C(C)=O)cc(OC)c1OC` (stereo not given), the growth was 17.6%.

Consider `C/C(=N/NC(N)=S)c1sc(Nc2cccc(Cl)c2)nc1C`, for which the growth is 65%.

As for `CS(=O)(=O)c1ccc(NC(=O)c2ccccc2)nc1`, the growth is 67.5%.

Regarding `c1cc2ccc3cc2cc1CNCCN1CCNCc2ccc4ccc(cc4c2)CNCCN(CCNC3)CCNCc2ccc3ccc(cc3c2)CNCC1`, the growth is -38.7% (active).

For the molecule `O=C1/C=C/[C@@H](O)[C@@H]2C[C@@H](O)C[C@H]2/C=C/CCC[C@H](CCO)O1`, the growth was 3.3% (active).

With `COc1cc2nc(NC3CCCC3)nc(NC3CCN(C(C)C)CC3)c2cc1OC`, the growth was 88.7%.

Take `COc1ccc(/C=C2\CCCC3=C2NC(N)=NC3c2ccc(OC)cc2)cc1` (stereo not given): the growth was 67.8%.

For `COc1ccc2c(c1)C(=O)/C(=C/c1cccnc1)CC2`, the growth was 99.5%.

Turning to `NS(=O)(=O)c1ccc(-n2nc(C(=O)N/N=C\c3ccc(F)cc3)cc2-c2ccc(Cl)cc2)cc1`, the growth was 121%.

With `NC(=S)N/N=C/c1ccc(Cl)s1`, the growth is 102%.

For the molecule `COC(=O)[C@@H](C)CNS(=O)(=O)N(c1cc(C(F)(F)F)cc(C(F)(F)F)c1)C1CCN(Cc2ccc(F)cc2)CC1`, the growth was 31.3%.

In the case of `CC(C)OC(=O)c1ccc([N+](=O)[O-])cc1`, the growth is 121%.

In the case of `CCN(CC)C(=O)C[N+](C)(C)CCOC(c1ccccc1)c1ccccc1`, the growth is 97.5%.

For the molecule `O=C(NCC(c1ccsc1)N1CCCCCC1)c1ccc(C(F)(F)F)cc1` (stereo not given), the growth was 97.5%.

Take `CCCCCc1c(C)[nH]c(/C=C2\N=C(c3ccc[nH]3)C=C2Oc2ccc(Cl)cc2)c1C`: the growth was -40.3% [100 µM] (active).

Take `COc1ccc(-n2nc(C)c3c(Nc4ccc(NC(=O)Nc5cc(C(F)(F)F)ccc5F)cc4)ncnc32)cc1`: the growth was 45.8%.

With `O=[N+]([O-])c1cccc(-c2nc3sccn3c2-c2ccnc(NCCCNS(=O)(=O)c3ccc(Br)cc3)n2)c1`, the growth was 19.2%.

Take `CCc1nc2cc(/C=C/C(=O)NO)c(F)cc2c(=O)n1CCc1ccccc1`: the growth was -8.55% (active).

Take `COc1ccc(-c2cc(-c3cccnc3)nc(S(=O)(=O)CC(=O)Nc3ccc(C)cc3)c2C#N)cc1OC`: the growth is 113%.

Turning to `COc1ccc(-n2c(=O)n(-c3ccc(-c4nc5ccc(F)cc5s4)cc3)c(=O)c3cccnc32)cc1`, the growth is 102%.

Turning to `COc1cc(NC(N)=NCC(C)(C)COc2ccc(C(F)(F)F)cc2)cnc1C#N`, the growth is 24.7%.

Take `N#Cc1nc(-c2ccccc2)oc1S(=O)(=O)NCC(c1ccc(Cl)cc1)N1CCCCC1` (stereo not given): the growth was 8.18% (active).

Turning to `CCOc1cccc(/C=N/NC(=O)C(=O)Nc2cccc(C(F)(F)F)c2)c1O`, the growth was 11.2%.

For `Cc1ccc2c(n1)C(=O)C(Cl)=C(Nc1ccc(N3CCN(C)CC3)cc1)C2=O`, the growth was -46.7% (active).

For the molecule `COc1ccc(/C=C(\C#N)c2cc3ccccc3n2C)cc1`, the growth was 0.415% (active).

With `NC(=S)N/N=C(/c1ccccc1)c1ccccc1N`, the growth is 73.3%.

`Cc1ccc(-c2csc(NC(=O)CCCCl)n2)cc1`: the growth was 109%.

As for `CC1(C)COB(OCC(C)(C)COB2OCC(C)(C)CO2)OC1`, the growth was 101%.
